HP1b chromo inh = HTS for Inhibitors of HP1-beta Chromodomain Interactions with Methylated Histone Tails | Chromobox protein homolog 1 (Homo sapiens), P83916 | hit rate 0.56% among 390,000 | AID 540317, 2011 | Potency, µM (top dose mostly 114 µM), inactives show at the top dose activity change, negative = inhibition, hits mostly inhibitors | AlphaScreen HP1-beta / biotin-H3K9me3 peptide binding; also: nearly all actives have a fitted effect of over 70% in size
Target sequence (P83916 whole entry, looked up): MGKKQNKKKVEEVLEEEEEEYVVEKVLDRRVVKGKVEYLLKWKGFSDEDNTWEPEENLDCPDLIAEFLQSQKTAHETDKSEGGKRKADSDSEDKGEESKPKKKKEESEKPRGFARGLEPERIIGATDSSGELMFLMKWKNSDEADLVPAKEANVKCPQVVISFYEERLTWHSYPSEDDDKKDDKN
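AlphaScreen: HP1-beta (50 nM) preformed 30 min with biotin-H3(1-18)K9me3 peptide (50 nM) in PBS pH 7.4, 0.01% Tween-20. Compound added for 30 min at RT, then streptavidin donor/nickel chelate acceptor beads (10 ug/mL) for 30 min.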
BAZ2B inh = qHTS Assay for Inhibitors of BAZ2B; Bromodomain adjacent to zinc finger domain protein 2B (Homo sapiens), Q9UIF8; AlphaScreen BAZ2B-H3K14Ac peptide displacement; Potency, µM (series often up to 114 µM), without a hit: top-dose activity change, negative = inhibition, hits mostly inhibitors; hit rate 4.4% among 360,000; also: % is scaled to controls: 0 for no effect and ±100 for the full control effect; nearly all actives have a fitted effect of over 60% in size
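BAZ2B 50 nM plus b-H3(5-23)K14Ac 50 nM, PBS pH 7.4/0.01% Tween-20, 30 min RT; compound added (max 110 uM), 30 min RT; streptavidin donor/Ni-chelate acceptor beads 10 ug/mL final, 20 min dark; AlphaScreen read.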
JMJD2A Tudor = qHTS Assay for Inhibitors of JMJD2A-Tudor Domain; AlphaScreen JMJD2A-Tudor / H3K4me3 peptide binding; Potency, µM (top dose mostly 114 µM), for inactives: top-dose activity change, negative = inhibition, most hits filed as inhibitors; hit rate 4.4% among 390,000; also: % is scaled to controls: 0 for no effect and ±100 for the full control effect; nearly all actives have a fitted effect of over 50% in size
G9a block = qHTS Assay for Inhibitors of Histone Lysine Methyltransferase G9a; hit rate 8.8% among 350,000; Histone-lysine N-methyltransferase EHMT2 (Homo sapiens), Q96KQ7; AID 504332, 2011; Potency, µM (titrated, usually from 102 µM), inactives show top-dose activity, negative = inhibition, actives largely listed as inhibitors; G9a H3K9 monomethylation, AlphaScreen, 2 h; also: % is scaled to controls: 0 for no effect and ±100 for the full control effect; nearly all actives have a fitted effect of over 75% in size
Target sequence (Q96KQ7 913-1193 limits assumed): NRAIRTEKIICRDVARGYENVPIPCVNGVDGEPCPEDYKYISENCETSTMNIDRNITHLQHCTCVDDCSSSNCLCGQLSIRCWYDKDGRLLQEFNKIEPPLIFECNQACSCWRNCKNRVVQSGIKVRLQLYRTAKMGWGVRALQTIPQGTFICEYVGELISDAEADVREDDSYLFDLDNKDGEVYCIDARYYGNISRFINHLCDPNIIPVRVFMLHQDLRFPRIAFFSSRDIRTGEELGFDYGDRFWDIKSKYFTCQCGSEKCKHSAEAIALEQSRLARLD
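Signal arises when biotinylated H3K9 peptide, once monomethylated, bridges streptavidin donor and antibody-captured acceptor beads. Enzyme at 20 nM was preincubated 15 min with test compounds; peptide 500 nM and SAM 20 uM then reacted for 2 h.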
PLK1 PBD block = qHTS for Inhibitors of PLK1-PDB (polo-like kinase 1 - polo-box domain): Primary Screen; hit rate 2.8% among 360,000; Plk1 PBD binding of FITC phosphopeptide, fluorescence polarization; Serine/threonine-protein kinase PLK1 (Homo sapiens), P53350; Potency, µM, without a hit: max response, negative = inhibition, hits mostly inhibitors; also: series mostly up to about 57 µM; % is scaled to controls: 0 for no effect and ±100 for the full control effect; nearly all actives have a fitted effect of over 65% in size
VDR inhibitor = Inhibitors of the vitamin D receptor (VDR): qHTS. Vitamin D3 receptor (Homo sapiens), P11473. VDR-SRC2-3 peptide fluorescence polarization, 2 h. Potency, µM, without a hit: max response, negative = inhibition, most hits filed as inhibitors. hit rate 0.93% among 400,000. AID 504847, 2011; also: % is scaled to controls: 0 for no effect and ±100 for the full control effect
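The screen uses fluorescence polarization to detect compounds that interfere with recruitment of the SRC2-3 coactivator peptide to VDR; plates are read after 2 h at room temperature.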
TbPYK confirm = qHTS of Trypanosoma Brucei Inhibitors: Confirmatory Assay for Cherry-picked Compounds | shares compounds with PLK1 PBD block | recombinant TbPYK, Kinase-Glo ATP luminescence | Potency, µM (doses to about 76.9 µM), for the others: at the highest dose activity change, negative = inhibition, hits mostly inhibitors | hit rate 67% among 890 | AID 720569, 2013; also: % is scaled to controls: 0 for no effect and ±100 for the full control effect; nearly all actives have a fitted effect of over 70% in size
TbPYK orthogonal = qHTS of Trypanosoma Brucei Inhibitors: Orthogonal Assay for Cherry-picked Compounds | recombinant TbPYK, ADP-Glo luminescence, 60 min | shares compounds with PLK1 PBD block | Potency, µM (titrated, usually from 76.9 µM), inactives show top-dose activity change, negative = inhibition, usual class: inhibitors | hit rate 62% among 890; also: % is scaled to controls: 0 for no effect and ±100 for the full control effect; nearly all actives have a fitted effect of over 75% in size
* marks the source's active call; other numbers are inactive results; u = inconclusive; x = not tested or not shown; [ ] = another dose, or the depositor's remark. Most compounds without a hit are left out; they make up all but 11% or so of the library. Calls follow the shape of the dose curve; as a rule, active = well fitted curve in the direction sought with a large enough effect; inconclusive = small, poorly fitted or top-dose-only effect, or another doubt; inactive = no such curve, though single readings can be large; an effect the other way counts as inactive or inconclusive. Potency is read from the fitted curve at half-maximal effect.

SMILES	HP1b chromo inh	BAZ2B inh	JMJD2A Tudor	G9a block	PLK1 PBD block	VDR inhibitor	TbPYK confirm	TbPYK orthogonal
O=C(NCc1ccc(Cl)cc1)N1CCc2ccccc2C1	32%	5%	1%	27%	1%	4%	x	x
O=C(CSc1ccc(-c2ccco2)nn1)c1ccccc1	-4%	50µM*	u	7.9µM*	u	-30%	u	32µM*
O=C1C=CC(=O)N1c1ccc2c(c1)C(NC(=O)C(F)(F)F)c1ccccc1-2 (stereo not drawn)	13µM*	x	7.9µM*	x	6.7µM*	45µM*	7.9µM*	10µM*
COc1ccccc1C(=O)Nc1nnc(S(=O)(=O)N(C)c2ccc(Cl)cc2)s1	44%	13%	0%	9%[59 µM]	x	13%	x	x
O=c1c2sc3ccccc3c2[nH]c(=S)n1CCN1CCOCC1	21%	-21%	u	3.5µM*	-12%	6%	4µM*	5.6µM*
CC(Oc1ccc([N+](=O)[O-])cc1)C(=O)NCC1CCCO1 (stereo not drawn)	23%	-1%	-23%	20%	-7%	-9%	x	x
COc1cc2ccc(=O)oc2c(O)c1O	0%	x	6.3µM*	x	-4%	-19%	28µM*	35µM*
CC1=C(C(=O)N2CCCC(N3CCN(c4cccc(C(F)(F)F)c4)CC3)C2)OCCO1 (stereo not drawn)	9%	-13%	-13%	-7%	2%	9%	x	x
Cc1ccccc1NC(=O)c1sc2nc(N3CCOCC3)c3c(c2c1N)CCCC3	30%	14%	2%	-1%[0.0925 µM]	u	7%	u	4µM*
COc1ccc(CCNC(=O)c2ccc3c(c2)CCN3S(=O)(=O)c2ccccc2)cc1OC	35%	-15%	-17%	u	x	-8%	x	x
COc1cc(/C=N/N=C2/NC(=O)C(CC(=O)O)S2)ccc1OCc1ccc(Cl)cc1 (stereo not drawn)	30%	u	-34%	6%	-23%	-26%	16µM*	35µM*
COc1ccc(C(C(=O)NCC2CCCO2)N(C(=O)Cn2nnc3ccccc32)c2ccc(NC(C)=O)cc2)cc1 (stereo not drawn)	31%	-6%	-7%	25%	-8%	-2%	x	x
Cc1cc(C)c2c(c1)-c1c(ssc1=S)C(C)(C)N2C(=O)CSc1nncn1C	u	50µM*	u	5µM*	-12%	u	14µM*	16µM*
CCOc1cc(/C=C2\SC(=N)N(c3nccs3)C2=O)ccc1OCCN1CCOCC1	7%	-32%	-29%	-21%	-10%	-5%	u	u
CS(=O)(=O)c1sc2nc(-c3cccs3)cc(-c3ccccc3)c2c1N	45%	u	89µM*	u	8.4µM*	u	u	35µM*
COC(=O)Cc1c(C)c2ccc(O)c(CNCc3ccc(OC)c(OC)c3)c2oc1=O	64%	2%	2%	-11%[2.33 µM]	-9%	-3%	x	x
COc1ccc(C(Nc2ccccn2)c2oc(CO)cc(=O)c2O)cc1 (stereo not drawn)	u	u	8.9µM*	1µM*	24µM*	u	40%	16%
COC(=O)CC1C(C)(C)C(OC(C)=O)C2[C@H](OC(C)=O)[C@]34O[C@]2(O)[C@]1(C)C3CC[C@]1(C)C4=CC(=O)OC1c1ccoc1 (stereo partly drawn)	x	x	x	-41%[2.33 µM]	x	u	x	x
COc1cc2c(cc1OC)C(c1ccc([N+](=O)[O-])cc1)NCC2 (stereo not drawn)	-3%	2%	-21%	x	12%	-18%	-6%	-9%
Cc1c(-c2ccc(Cl)cc2)c(=O)oc2c(CN3CCOCC3)c(O)ccc12	37%[57 µM]	30%	16%	7%[59 µM]	x	18%	x	x
O=C1S/C(=C/c2ccc(N3CCOCC3)o2)C(=O)N1Cc1c(F)cccc1Cl	39%	4%	-30%	1.8µM*	43%	79µM*	u	40µM*
CCOC(=O)c1ccc(NC(=O)CN2C(=O)CSC2=O)cc1	4%	-1%	-16%	8%	-2%	15%	1%	-7%
C[C@H]1CN([C@@H](C)CO)C(=O)c2cc(Br)cnc2O[C@H]1CN(C)C(=O)c1ccccn1	x	x	x	x	-6%	x	x	x
CC(C)=CCC/C(C)=C/CNC(=O)C[C@H]1C[C@H](C(=O)N2CCCCC2)[C@@]2(CCc3ccccc3)c3[nH]c4cc(CCC(=O)N(C)C)ccc4c3CCN2C1=O	17%	x	-27%	x	-3%	3%	x	x
COc1ccc(OC)c(NC(=O)c2ccccc2N(Cc2ccccc2)S(C)(=O)=O)c1	7%	-30%	-31%	u	-9%	-3%	8.9µM*	14µM*
SMILES	HP1b chromo inh	BAZ2B inh	JMJD2A Tudor	G9a block	PLK1 PBD block	VDR inhibitor	TbPYK confirm	TbPYK orthogonal
COc1cc(S(=O)(=O)N(Cc2ccccc2)CC2CCCO2)ccc1-n1cnnn1 (stereo not drawn)	7%	-14%	-5%	0%	-11%	-7%	x	x
CC1(C(=O)NS(=O)(=O)C2CC2)CCCN(C(=O)c2ccc(C(F)(F)F)cc2)C1 (stereo not drawn)	x	x	x	x	-1%	x	x	x
Cc1cccc(NC2=C(NC(=O)c3ccccc3)C(=O)c3ccccc3C2=O)c1	50µM*	28µM*	25µM*	3.2µM*	u	u	14µM*	11µM*
CCOC(=O)c1ccc(NC(=O)c2sc3nc(N4CCOCC4)c4c(c3c2N)CCCC4)cc1	32%	-1%	9%	10%	-18%	1%	u	u
c1coc(-c2nc3ccccc3nc2-c2ccco2)c1	5%	71µM*	u	8.9µM*	u	u	14µM*	18µM*
Cc1ccc(S(=O)(=O)NCC(=O)N2CCCCC2)cc1	49%	4%	-10%	4%	1%	-2%	x	x
CO/N=C(/C(=O)N[C@@H]1C(=O)N2C(C(=O)O)=C(CSc3nnnn3C)CS[C@H]12)c1csc(N)n1	x	x	x	-41%[12.7 µM]	x	u	x	x
CC1(C(=O)NCCC(F)(F)F)Cc2c(-c3cccc(C(N)=O)c3)ccnc2O1 (stereo not drawn)	x	x	x	x	-12%	x	6%	-2%
CCN(Cc1cccs1)c1ncnc2ccc(-c3ccc4c(c3)OCO4)cc12	x	x	-1%	x	x	x	x	x
O=c1cc(NCc2ccccc2)[nH]c(=O)[nH]1	19%	x	12%	x	5%	-2%	u	u
O=[N+]([O-])c1ccc(Nc2ccc(Cl)cc2)nc1	38%	-1%	-8%	8%	-6%	5%	x	x
CCc1nn(CC(=O)Nc2c(C)cc(C)cc2C)c(=O)c2cc3sccc3n12	19%	-2%	-3%	u	x	-5%	x	x

Screening results: PubChem BioAssay, National Center for Advancing Translational Sciences (NCATS)
